From PubChem BioAssay (EPA / NIEHS)
Calls of active or inactive are those of the source. How the source made its calls: active means hit-call score of the fitted dose curve at least 0.9, where 1 is the maximum; inactive means score below 0.9.

Columns and labels:
[1] = ATG_CRE_CIS: Attagene CIS-FACTORIAL HepG2 Assay for human cAMP Responsive Element (CRE) binding protein 3 (AID 2282926); conditions: HepG2 CRE cis-reporter, Attagene multiplexed mRNA; actives raise or lower the signal
Summary of the method: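 Endogenous CRE-binding activity in HepG2 is reported through a cis-regulated transfected reporter. Following a day of exposure, mRNA levels are determined by reverse transcription PCR and fluorescent fragment analysis; fits run in both directions versus DMSO.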

[2] = target: CCAAT/enhancer-binding protein beta (Homo sapiens) (UniProt P17676); assay: ATG_C_EBP_CIS: Attagene CIS-FACTORIAL HepG2 Assay for human CCAAT/Enhancer Binding Protein (C/EBP) beta (AID 2282927); conditions: HepG2 Attagene cis-factorial transcription factor reporter; actives raise or lower the signal
Chain of CCAAT/enhancer-binding protein beta (Homo sapiens) (P17676 whole entry, looked up, the tested form may be a part): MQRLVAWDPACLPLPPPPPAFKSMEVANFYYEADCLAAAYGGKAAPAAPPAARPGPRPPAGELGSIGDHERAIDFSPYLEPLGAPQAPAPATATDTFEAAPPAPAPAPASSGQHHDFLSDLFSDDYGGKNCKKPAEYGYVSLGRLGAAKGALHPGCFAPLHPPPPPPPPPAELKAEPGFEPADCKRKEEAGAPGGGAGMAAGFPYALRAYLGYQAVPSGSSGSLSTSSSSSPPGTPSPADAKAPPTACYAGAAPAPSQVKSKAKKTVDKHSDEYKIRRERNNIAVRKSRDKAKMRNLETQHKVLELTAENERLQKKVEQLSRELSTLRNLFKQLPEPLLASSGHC
Summary of the method: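 Endogenous C/EBPb-driven reporter transcripts measured in transfected human HepG2 cells at 24 h via RT-PCR and capillary electrophoresis of labelled fragments. Activity fitted in both directions relative to DMSO baseline.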

[3] = ATG_CMV_CIS: Attagene CIS-FACTORIAL HepG2 Assay for human CMV (Internal Marker) (AID 2282928); conditions: HepG2 CMV promoter reporter, transcription factor profiling; actives raise or lower the signal;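 further: endpoint acts as a background internal control marker rather than a target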
Summary of the method: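 After transient transfection of HepG2 with reporter transcription units driven by cis-regulatory promoters, cells receive test chemical for 24 h. Labeled reporter amplicons, digested with HpaI, are sized and quantified by capillary electrophoresis against DMSO.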

[4] = ATG_DR4_LXR_CIS: Attagene CIS-FACTORIAL HepG2 Assay for human Liver X Receptor (LXR), DR4 submotif (AID 2282929); conditions: HepG2 Attagene DR4 cis-reporter, mRNA transcription; actives raise or lower the signal
Summary of the method: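 HepG2, transient MRTU transfection, cis-element (DR4) promoter; 24 h compound exposure; total RNA → oligo(dT) RT → PCR → 6-FAM primer extension → HpaI cut → CE. Gain/loss vs DMSO, bidirectional fit.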

[5] = target: Aryl hydrocarbon receptor (Homo sapiens) (UniProt P35869); assay: ATG_Ahr_CIS: Attagene CIS-FACTORIAL HepG2 Assay for human Aryl Hydrocarbon Receptor (Ahr) (AID 2282930); conditions: HepG2 AhR cis-factorial reporter transcription; actives raise or lower the signal
Chain of Aryl hydrocarbon receptor (Homo sapiens) (P35869 whole entry, looked up): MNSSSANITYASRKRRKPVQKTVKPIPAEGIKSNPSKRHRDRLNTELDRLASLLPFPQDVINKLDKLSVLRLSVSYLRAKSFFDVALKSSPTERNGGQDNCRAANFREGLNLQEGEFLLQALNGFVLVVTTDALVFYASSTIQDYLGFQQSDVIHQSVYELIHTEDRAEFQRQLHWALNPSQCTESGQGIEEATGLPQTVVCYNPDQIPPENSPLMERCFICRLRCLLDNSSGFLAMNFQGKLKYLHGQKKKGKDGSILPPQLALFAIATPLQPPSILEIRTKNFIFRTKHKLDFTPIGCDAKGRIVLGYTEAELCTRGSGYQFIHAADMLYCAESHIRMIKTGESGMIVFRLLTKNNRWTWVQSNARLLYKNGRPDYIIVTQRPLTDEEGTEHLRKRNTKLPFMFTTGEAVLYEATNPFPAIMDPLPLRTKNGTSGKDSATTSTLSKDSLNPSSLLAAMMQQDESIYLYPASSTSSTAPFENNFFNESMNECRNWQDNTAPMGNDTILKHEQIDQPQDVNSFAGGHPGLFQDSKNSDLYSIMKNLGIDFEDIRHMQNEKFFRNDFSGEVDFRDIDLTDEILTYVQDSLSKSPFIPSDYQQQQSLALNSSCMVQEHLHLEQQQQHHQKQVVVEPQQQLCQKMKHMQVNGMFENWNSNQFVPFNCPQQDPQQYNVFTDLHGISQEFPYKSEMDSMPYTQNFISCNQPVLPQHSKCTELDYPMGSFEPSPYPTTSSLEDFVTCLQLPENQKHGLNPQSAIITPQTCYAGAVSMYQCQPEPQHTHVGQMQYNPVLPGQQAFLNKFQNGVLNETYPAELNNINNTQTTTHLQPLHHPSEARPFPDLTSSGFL
Summary of the method: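 Reporter mRNA levels, quantified by RT-PCR and fluorescent capillary electrophoresis, reflect endogenous AhR transcriptional activity in HepG2 cells carrying transfected cis-promoter reporter constructs. Readout at 24 h post-dose; gain or loss fitted against DMSO baseline.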

[6] = ATG_AP_1_CIS: Attagene CIS-FACTORIAL HepG2 Assay for human Activator Protein 1 (AP-1) (AID 2282931); conditions: HepG2 Attagene cis-factorial AP-1 reporter mRNA; actives raise or lower the signal
Summary of the method: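 Transient MRTU transfection of HepG2 → 24 h chemical treatment → RNA isolation, RT-PCR, 6-FAM labelling, HpaI digest → capillary electrophoresis. Fit: bidirectional, DMSO negative control.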

[7] = ATG_AP_2_CIS: Attagene CIS-FACTORIAL HepG2 Assay for human Activator Protein 2 (AP-2) (AID 2282932); conditions: HepG2 AP-2 cis-reporter, Attagene transcription factor profiling; actives raise or lower the signal
Summary of the method: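 Step one: transient transfection of HepG2 with reporter transcription units. Step two: 24 h chemical exposure. Step three: RNA extraction, RT-PCR, labelled fragment analysis by capillary electrophoresis; DMSO serves as baseline.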

[8] = ATG_BRE_CIS: Attagene CIS-FACTORIAL HepG2 Assay for human Bone Morphogenetic Protein (BMP) Response Element (BRE) (AID 2282933); conditions: HepG2 BMP response element reporter, Attagene transcription factor profiling; actives raise or lower the signal
Summary of the method: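 HepG2 cells transiently transfected with CIS reporter units (endogenous TF activity, BMP response element), dosed 24 h. Reporter mRNA quantified by RT-PCR, fluorescent labelling and capillary electrophoresis; bidirectional fit vs DMSO baseline.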

[9] = target: Retinoic acid receptor alpha (Homo sapiens) (UniProt P10276); assay: ATG_DR5_RAR_CIS: Attagene CIS-FACTORIAL HepG2 Assay for human Retinoic Acid Receptor Alpha (RARE), DR5 submotif (AID 2282934); conditions: HepG2 Attagene cis-factorial RARE DR5 reporter, mRNA; actives raise or lower the signal;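 on AC50: reporter responds to endogenous RAR alpha beta and gamma in HepG2 not RARA alone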
Chain of Retinoic acid receptor alpha (Homo sapiens) (P10276 whole entry, looked up): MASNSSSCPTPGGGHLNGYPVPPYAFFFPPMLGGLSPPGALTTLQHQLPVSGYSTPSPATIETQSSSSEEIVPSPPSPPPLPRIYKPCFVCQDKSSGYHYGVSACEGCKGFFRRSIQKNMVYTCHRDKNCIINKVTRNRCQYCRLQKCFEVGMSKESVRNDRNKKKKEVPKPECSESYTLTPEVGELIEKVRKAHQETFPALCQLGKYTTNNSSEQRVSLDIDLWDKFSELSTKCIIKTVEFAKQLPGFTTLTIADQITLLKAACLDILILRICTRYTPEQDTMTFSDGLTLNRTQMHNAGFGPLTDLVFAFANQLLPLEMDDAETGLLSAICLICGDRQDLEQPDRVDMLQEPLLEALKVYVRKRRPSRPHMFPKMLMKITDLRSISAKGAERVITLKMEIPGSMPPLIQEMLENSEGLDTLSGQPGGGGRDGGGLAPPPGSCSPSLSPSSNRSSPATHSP
Summary of the method: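 Reporter transcripts from a DR5-regulated unit, measured via RT-PCR plus capillary electrophoresis, reflect endogenous RAR activity in transiently transfected human HepG2 liver cells. Exposure lasted 24 h; gain or loss of signal scored against DMSO.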

[10] = target: Transcription factor E2F1 (Homo sapiens) (UniProt Q01094); assay: ATG_E2F_CIS: Attagene CIS-FACTORIAL HepG2 Assay for human E2F Transcription Factor 1 (AID 2282935); conditions: HepG2 Attagene cis-reporter, E2F reporter RNA transcripts; actives raise or lower the signal
Chain of Transcription factor E2F1 (Homo sapiens) (Q01094 whole entry, looked up): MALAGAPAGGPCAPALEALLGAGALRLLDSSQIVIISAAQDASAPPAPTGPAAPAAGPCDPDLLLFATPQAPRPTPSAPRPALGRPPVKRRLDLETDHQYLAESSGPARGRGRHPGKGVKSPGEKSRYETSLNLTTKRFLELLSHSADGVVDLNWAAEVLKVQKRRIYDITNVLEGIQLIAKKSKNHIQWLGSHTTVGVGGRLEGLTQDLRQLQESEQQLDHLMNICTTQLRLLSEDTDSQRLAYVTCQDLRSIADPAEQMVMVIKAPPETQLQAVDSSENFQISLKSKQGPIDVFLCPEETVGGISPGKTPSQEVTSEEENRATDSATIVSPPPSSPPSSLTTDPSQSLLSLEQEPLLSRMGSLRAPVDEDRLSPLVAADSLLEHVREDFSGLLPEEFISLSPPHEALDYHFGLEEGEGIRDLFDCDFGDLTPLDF
Summary of the method: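 Total RNA from 24 h-treated, reporter-transfected HepG2 cells undergoes DNase I treatment, oligo(dT) reverse transcription, PCR and 6-FAM primer extension before capillary electrophoresis.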

[11] = ATG_E_Box_CIS: Attagene CIS-FACTORIAL HepG2 Assay for human Enhancer Box (E-box) (AID 2282936); conditions: HepG2 E-box cis-reporter transcription, actives raise or lower the signal
Summary of the method: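 DMSO served as negative control and baseline for bidirectional fitting. Human hepatoma HepG2 cells, transiently transfected with cis-reporter constructs, were dosed 24 h; reporter mRNA read by RT-PCR and capillary electrophoresis.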

[12] = ATG_M_61_CIS: Attagene CIS-FACTORIAL HepG2 Assay for M61 Transcription Factor (Internal Marker) (AID 2282937); conditions: HepG2 Attagene CIS-FACTORIAL M61 internal marker reporter; actives raise or lower the signal
Summary of the method: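 Human liver HepG2, transient MRTU transfection (cis promoter elements), 24 h compound. Total RNA → oligo(dT) RT → PCR → FAM label → HpaI → CE. Internal background marker; bidirectional fitting, DMSO = baseline.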

[13] = ATG_EGR_CIS: Attagene CIS-FACTORIAL HepG2 Assay for human Early Growth Response 1 (EGR1) (AID 2282938); conditions: HepG2 Attagene CIS-FACTORIAL EGR reporter mRNA; actives raise or lower the signal
Summary of the method: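 Transient transfection of human HepG2 with multiple cis-regulated reporter units, chemical exposure 24 h, total RNA isolated. Reverse transcription, PCR, fluorescent labelling and capillary electrophoresis quantify reporter transcripts; activity fitted bidirectionally against DMSO.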

[14] = ATG_M_19_CIS: Attagene CIS-FACTORIAL HepG2 Assay for M19 Transcription Factor (Internal Marker) (AID 2282939); conditions: HepG2 Attagene CIS-FACTORIAL M19 internal marker reporter; actives raise or lower the signal
Summary of the method: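 HepG2 cells transiently transfected with cis-regulated multiplexed reporter units, dosed 24 h. Reporter mRNA quantified by RT-PCR and capillary electrophoresis; internal background marker fitted bidirectionally versus DMSO.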

[15] = ATG_ERE_CIS: Attagene CIS-FACTORIAL HepG2 Assay for Estrogen Response Element (ERE) (AID 2282940); conditions: HepG2 ERE cis-reporter, Attagene RNA transcript; actives raise or lower the signal
Summary of the method: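 HepG2 cells transiently transfected with multiplexed cis-element reporter units, measuring endogenous transcription factor activity; ERE reporter mRNA quantified after 24 h exposure by RT-PCR, fluorescent labelling, HpaI digestion and capillary electrophoresis. Bidirectional change versus DMSO.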

Measured: AC50

CS(=O)(=O)c1ccc(C(=O)C2C(=O)CCCC2=O)c(Cl)c1COCC(F)(F)F
active: [15] 27.3 µM
inactive: all other assays above

C=CC(F)(C(F)(F)F)C(F)(F)C(F)(F)F (centres undefined)
inactive: all assays above

O=C1C=CC(=O)c2ccccc21
active: [5] 0.652 µM
inactive: all other assays above

O=S1OC[C@@H]2[C@H](CO1)[C@]1(Cl)C(Cl)=C(Cl)[C@@]2(Cl)C1(Cl)Cl (some centres undefined)
active: [3] 100 µM | [4] 27.1 µM | [6] 100 µM | [15] 2.77 µM
inactive: all other assays above

CN(N=O)c1ccc([N+](=O)[O-])cc1
active: [5] 26.8 µM
not listed: [6]
inactive: all other assays above

O=C(NC(=O)c1c(F)cccc1F)Nc1cc(Cl)c(Oc2ncc(C(F)(F)F)cc2Cl)c(Cl)c1
active: [4] 4.57 µM
not listed: [6]
inactive: all other assays above

O=C(Nc1ccc(Br)cc1)c1cc(Br)cc(Br)c1O
active: [5] 0.63 µM | [8] 13.3 µM | [9] 4.76 µM | [13] 52.9 µM
not listed: [6]
inactive: all other assays above

CCOP(=O)(OCC)SCCSCC
not listed: [6]
inactive: all other assays above

CC(C)(c1ccc(O)c(-c2ccccc2)c1)c1ccc(O)c(-c2ccccc2)c1
active: [13] 5.2 µM
not listed: [4] | [6]
inactive: all other assays above
